PubChem BioAssay AID2661 (Broad Institute, 2010)
In all, about 320,000 compounds went through this assay and about 240 (0.075%) were called active.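 The calls were made as follows: active = inhibition at or above 25%, using the most active replicate where run in duplicate; inactive = inhibition below 25%.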 The full list was thinned out, with actives kept by preference.

target: Serine/threonine-protein kinase 33 (Homo sapiens) (UniProt Q9BYT3); assay: inhibitors of purified STK33 kinase, primary screen, biochemical, ADP-Glo luminescence, homogeneous, cell-free (AID 2661); details: purified STK33, MBP phosphorylation, at 10 µM, active compounds read high
Sequence (Q9BYT3 whole entry, looked up): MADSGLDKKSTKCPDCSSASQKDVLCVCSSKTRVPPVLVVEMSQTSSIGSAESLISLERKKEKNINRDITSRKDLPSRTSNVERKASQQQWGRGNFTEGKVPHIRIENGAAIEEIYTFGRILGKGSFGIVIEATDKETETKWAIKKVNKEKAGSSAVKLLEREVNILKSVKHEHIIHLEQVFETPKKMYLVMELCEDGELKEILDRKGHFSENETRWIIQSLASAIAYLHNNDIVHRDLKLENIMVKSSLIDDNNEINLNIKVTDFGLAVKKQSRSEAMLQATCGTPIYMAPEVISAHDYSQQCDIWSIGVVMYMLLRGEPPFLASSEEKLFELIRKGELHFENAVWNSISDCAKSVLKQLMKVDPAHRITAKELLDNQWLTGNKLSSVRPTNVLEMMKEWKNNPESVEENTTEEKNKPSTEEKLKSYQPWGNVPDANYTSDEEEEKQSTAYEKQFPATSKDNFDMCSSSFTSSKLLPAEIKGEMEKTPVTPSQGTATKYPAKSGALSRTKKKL

inhibition, active:
COc1c(O)cc2oc(-c3ccc(O)c(O)c3)cc(=O)c2c1O 44.2%
Oc1ccc(N=Cc2c(O)ccc3ccccc23)cc1 57.4%
COc1cc(C(=O)NC2CCN(C)CC2)ccc1Nc1ncc2c(n1)N(C1CCC(O)CC1)CCC(=O)N2C (stereo not drawn) 54.5%

inhibition, inactive:
COc1ccccc1C(=O)OCC(=O)Nc1cccc(S(=O)(=O)NC2=NCCCCC2)c1 -2.03%
O=C(Nc1cccc(S(=O)(=O)N2CCCCC2)c1)c1cncc(Br)c1 -0.246%
OCCCNc1nccc(-c2cc(Nc3cccc(Cl)c3)ncn2)n1 5.41%
O=C(Nc1ccccc1-c1nnn(CC(=O)N2CCN(c3ccccc3)CC2)n1)c1cccs1 -0.118%
Cc1ccc(C2(C)NC(=O)N(CC(=O)N3CC(=O)Nc4ccccc43)C2=O)cc1 (stereo not drawn) -1.43%
CC(=NNC(=O)c1ccc2nc[nH]c2c1)c1ccc(Br)cc1 -0.319%
COc1ccccc1C(=O)COC(=O)COc1ccc(C#N)cc1 5.03%
C[C@H](CO)N1C[C@H](C)[C@@H](CN(C)C(=O)NC2CCCCC2)Oc2ccc(NC(=O)c3ccncc3)cc2C1=O 0.225%
COc1ccc(-c2oc3ncn(Cc4ccco4)c(=N)c3c2-c2ccc(OC)cc2)cc1 0.0388%
O=C(N[C@@H]1C/C=C\C[C@@H](CC(=O)N(CCO)Cc2ccccc2)C(=O)N[C@H](Cc2ccccc2)COC1=O)OCC1c2ccccc2-c2ccccc21 -2.32%
C=CC[C@H](CC(=O)N(CCO)Cc1ccccc1)C(=O)N[C@@H](COC(=O)[C@@H](CC=C)Cc1ccc(F)cc1)Cc1ccccc1 -2.76%
CCN(C[C@H]1N[C@@](CC)(C(=O)OC)[C@H]2C(=O)N(C)C(=O)[C@@H]12)C(=O)Nc1ccc(F)cc1 -1.58%
COc1cc(/C=C/C(=O)OCC(=O)NCCCc2ccccc2)ccc1O -0.517%
CCC(CO)Oc1cc(NC(=O)c2ccc(Cl)cc2)c2ncn(C(C)C)c2c1 (stereo not drawn) -0.728%
O=C(NNS(=O)(=O)c1c(F)cc(F)c(Cl)c1F)C12CC3CC(CC(C3)C1)C2 0.0785%
Cn1c(N)c(C(=O)COC(=O)c2ccc3ccccc3c2)c(=O)n(C)c1=O -1.35%
CC(C)n1cnc2c(NCc3ccccc3)cc(N[C@@H](CO)Cc3ccccc3)cc21 0.0472%
COc1cc(C=NNC(=O)c2cccnc2)ccc1OC(=O)c1ccccc1F -0.897%
Cc1ccc(NS(=O)(=O)c2ccc(C(C)C)cc2)cc1S(=O)(=O)N1CCOCC1 -3.33%
NS(=O)(=O)c1ccc(CNC(=S)NC(=O)c2ccco2)cc1 -0.0738%
